IDE exosite FP – exo-site inhibitors of human IDE, primary screen, biochemical, fluorescence anisotropy, probe displacement; Insulin-degrading enzyme (Homo sapiens), P14735; purified IDE, FL-6b probe fluorescence polarization; hits give low values; z-score at 20 µM; 17,000 tested, 6.3% active;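 active = z-score of -3 or lower, meaning strong loss of probe binding signal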;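 note: His-tagged human IDE residues 42-1019 made in E. coli with 30 nM FL-6b probe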
Target sequence (P14735 42-1019 limits assumed): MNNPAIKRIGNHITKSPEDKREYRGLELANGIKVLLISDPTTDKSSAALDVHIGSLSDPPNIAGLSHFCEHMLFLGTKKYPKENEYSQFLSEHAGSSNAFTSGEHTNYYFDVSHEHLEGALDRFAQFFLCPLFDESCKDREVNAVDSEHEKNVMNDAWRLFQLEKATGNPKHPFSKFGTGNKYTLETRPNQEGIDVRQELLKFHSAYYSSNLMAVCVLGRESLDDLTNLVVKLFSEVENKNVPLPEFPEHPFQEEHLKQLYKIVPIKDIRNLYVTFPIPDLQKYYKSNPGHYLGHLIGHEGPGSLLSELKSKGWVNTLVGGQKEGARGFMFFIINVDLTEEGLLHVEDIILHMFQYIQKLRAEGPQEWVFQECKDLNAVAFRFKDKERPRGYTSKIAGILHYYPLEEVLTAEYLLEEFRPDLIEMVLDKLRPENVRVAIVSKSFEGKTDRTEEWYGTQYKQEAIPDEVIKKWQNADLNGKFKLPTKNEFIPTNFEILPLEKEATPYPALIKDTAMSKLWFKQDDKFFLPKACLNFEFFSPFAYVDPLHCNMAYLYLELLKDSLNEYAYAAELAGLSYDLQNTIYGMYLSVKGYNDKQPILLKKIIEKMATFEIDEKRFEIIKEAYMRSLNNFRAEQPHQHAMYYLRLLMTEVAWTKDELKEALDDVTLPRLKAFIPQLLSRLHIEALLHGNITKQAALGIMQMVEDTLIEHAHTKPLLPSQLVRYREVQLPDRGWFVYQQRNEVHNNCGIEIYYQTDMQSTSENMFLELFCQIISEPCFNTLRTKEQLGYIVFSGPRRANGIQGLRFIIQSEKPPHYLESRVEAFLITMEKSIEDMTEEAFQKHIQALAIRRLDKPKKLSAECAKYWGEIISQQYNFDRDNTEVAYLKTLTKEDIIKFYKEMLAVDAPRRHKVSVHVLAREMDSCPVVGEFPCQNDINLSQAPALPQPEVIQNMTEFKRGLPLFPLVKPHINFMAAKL
Hits are given with their value; n = inactive; ! = not active in a repeat. Many of the other results were omitted from the sample, so hits are more common in it than they were.

SMILES	IDE exosite FP
Cc1cccc(-c2ccc([C@@H]3[C@@H](CO)N4C(=O)CN(C(=O)c5cccnc5)C[C@@H]34)cc2)c1	-13
CCC(=O)N1CC(=O)N2[C@H](C1)[C@H](c1ccc(C#CC3CCCC3)cc1)[C@@H]2CO	n
CCS(=O)(=O)Nc1ccc2c(c1)C(=O)N(C)[C@@H]1CC[C@@H](CC(=O)N[C@@H]3CCN(Cc4ccccc4)C3)O[C@H]1CO2	n
CS(=O)(=O)N1CC(=O)N2[C@@H](CO)[C@H](c3ccc(C#CCc4ccccc4)cc3)[C@@H]2C1	n
CC(C)C#Cc1ccc([C@H]2[C@H](CO)N3C(=O)CN(C(=O)Cc4cccnc4)C[C@@H]23)cc1	n
COCC(=O)N1CC2(C1)CN(C(=O)Nc1ccccc1F)[C@@H](CO)c1[nH]c3cc(OC)ccc3c12	n
CCCNC(=O)N1CC(=O)N2[C@H](C1)[C@@H](c1ccc(-c3cccc(C)c3)cc1)[C@@H]2CO	-15
O=C(NCc1cc(F)cc(F)c1)[C@H]1[C@H](CO)[C@H]2Cn3c(cccc3=O)[C@@H]1N2C(=O)c1cnccn1	n
CC(=O)N1CC(=O)N2[C@H](CO)[C@@H](c3ccc(C#Cc4cccnc4)cc3)[C@H]2C1	n
CN1CCN(C(=O)C[C@@H]2CC[C@H]3[C@@H](COC[C@@H](O)CN3CC3CCCCC3)O2)CC1	n
CN1C(=O)c2cc(NC(=O)c3cnccn3)ccc2OC[C@H]2O[C@H](CC(=O)N[C@@H]3CCN(Cc4ccccc4)C3)CC[C@@H]21	n
O=C(NCC[C@H]1CC[C@@H](NS(=O)(=O)c2ccc(F)cc2)[C@H](CO)O1)c1ccc2c(c1)OCO2	n
Cc1cccc(-c2ccc([C@@H]3[C@H](CO)N4CCCCN(S(=O)(=O)c5ccccc5C)C[C@@H]34)cc2)c1	-11
CN(C)C(=O)c1ccc(-c2ccc([C@@H]3[C@@H](CO)N4CCCCN(Cc5ccncc5)C[C@H]34)cc2)cc1	n
C/C=C/c1ccc([C@H]2[C@H](CO)N(C(=O)CN(C)C)C23CN(C(=O)C2CCOCC2)C3)cc1	n
CCS(=O)(=O)N1CC(=O)N2[C@H](CO)[C@H](c3ccc(-c4ccccc4)cc3)[C@@H]2C1	n
CCCC#Cc1ccc([C@@H]2[C@H](CO)N3CCCCN(Cc4cccnc4)C[C@@H]23)cc1	n
COc1ccc(NC(=O)N2CC(=O)N3[C@@H](CO)[C@@H](c4ccc(-c5ccc(C)cc5)cc4)[C@@H]3C2)cc1	n
CC(C)c1cn(CC[C@H]2CC[C@H](NS(=O)(=O)c3ccc(F)cc3)[C@@H](CO)O2)nn1	n
O=C(c1ccc(F)cc1)N1CC(=O)N2[C@H](C1)[C@H](c1ccc(C#CC3CCCCC3)cc1)[C@@H]2CO	n
OC[C@@H]1[C@@H](c2ccc(C#Cc3ccccc3)cc2)[C@@H]2CN(Cc3cncnc3)CCCCN12	-6.4
COc1ccc(C#Cc2ccc([C@@H]3[C@@H](CO)N4C(=O)CN(C(C)=O)C[C@H]34)cc2)cc1	n
Cc1cccc(-c2ccc([C@@H]3[C@@H](CO)N4CCCCN(S(=O)(=O)c5ccccc5F)C[C@@H]34)cc2)c1	-27
CC(C)NC(=O)N1CCCCN2[C@H](CO)[C@H](c3ccc(C#Cc4ccccc4)cc3)[C@H]2C1	-5
O=C(Nc1ccccc1)N1CC(=O)N2[C@H](C1)[C@@H](c1ccc(-c3ccc(F)cc3)cc1)[C@@H]2CO	n
SMILES	IDE exosite FP
CO[C@H]1CC[C@H]2CCN(C)C(=O)CC3(CCCCC3)CN(C)C(=O)c3cc(C#N)ccc3OC[C@H]1O2	n
O=C(C[C@H]1CC[C@H]2NC[C@@H](O)COC[C@@H]2O1)NC1Cc2ccccc2C1	n
COCC(=O)N1[C@H](CO)[C@H]2c3ccccc3N(C(=O)c3cccnc3)C[C@H]21	n
COCC(=O)N1[C@H](CO)[C@H](c2ccccc2-c2cccc(F)c2)[C@@H]1C#N	n
COc1ccc(-c2ccc([C@H]3[C@H](C#N)N(C(=O)c4cccnc4)[C@H]3CO)cc2)cc1	n
O=C(C[C@@H]1CC[C@@H]2[C@H](COC[C@H](O)CN2CCC(F)(F)F)O1)NCC1CC1	n
CS(=O)(=O)N1CC(=O)N2[C@H](CO)[C@@H](c3ccc(C#Cc4ccccc4)cc3)[C@@H]2C1	n
COc1ccccc1NC(=O)C[C@H]1CC[C@H]2[C@@H](COc3ccc(NS(C)(=O)=O)cc3C(=O)N2C)O1	-6.1
COc1ccccc1C#Cc1ccc([C@H]2[C@H](C#N)N(C(=O)C3CC3)[C@H]2CO)cc1	-7.6
O=C(Cc1ccccn1)N1CC(=O)N2[C@H](C1)[C@H](c1ccc(-c3ccc(F)cc3)cc1)[C@@H]2CO	n
COc1ccc2c3c([nH]c2c1)[C@H](CO)N(S(=O)(=O)c1ccccc1)CC31CCN(C)CC1	n
Cc1cccc(S(=O)(=O)N2[C@@H]3Cn4c(cccc4=O)[C@H]2[C@@H](C(=O)N(C)C)[C@@H]3CO)c1	n
O=C(Nc1ccc2c(c1)[C@@H]1C[C@@H](CC(=O)N3CCCCC3)O[C@H](CO)[C@@H]1O2)NC1CCCCC1	n
CN1C[C@@H]2[C@H](c3ccccc31)[C@H](CO)N2C(=O)C1CCOCC1	n
CC(=O)NC[C@H]1[C@@H](c2ccc(-c3ccccc3)cc2)[C@H](CO)N1C(=O)C1CCC1	n
CCS(=O)(=O)N1CCCCN2[C@H](C1)[C@@H](c1ccc(-c3cccc(C#N)c3)cc1)[C@@H]2CO	n
COc1cccc(-c2ccc([C@@H]3[C@H](CO)N4CCCCN(C(=O)c5ccc6c(c5)OCO6)C[C@@H]34)cc2)c1	n
CO[C@H]1CN(C)C(=O)c2ccc(NS(=O)(=O)c3c(C)noc3C)cc2OC[C@H](C)NC[C@@H]1C	n
CO[C@H](CN(C)Cc1ccc2c(c1)OCO2)[C@@H](C)CN(C(=O)Nc1ccc(F)cc1)[C@@H](C)CO	n
O=C(c1ccccc1F)N1CC(=O)N2[C@H](CO)[C@H](c3ccc(C#Cc4ccccc4)cc3)[C@H]2C1	n
O=C(CN1CCOCC1)N1CCCCN2[C@H](CO)[C@H](c3ccc(C#Cc4ccccc4)cc3)[C@@H]2C1	-13
COc1ccc(-c2ccc([C@H]3[C@H]4CN(C(=O)C5CCCC5)CC(=O)N4[C@H]3CO)cc2)cc1	n
O=C(NC[C@@H]1[C@H](c2ccccc2)[C@H](CO)N1Cc1ccccn1)C1CC1	n
COc1cccc(C#Cc2ccc([C@@H]3[C@@H](C#N)N(C(=O)c4ccccn4)[C@@H]3CO)cc2)c1	n
O=C(c1cnccn1)N1CC(=O)N2[C@H](CO)[C@H](c3ccc(-c4ccccc4)cc3)[C@@H]2C1	n
SMILES	IDE exosite FP
CCCC#Cc1ccc([C@@H]2[C@@H](CO)N3C(=O)CN(C(=O)CN4CCOCC4)C[C@@H]23)cc1	n
O=C(c1ccc(F)cc1)N1CC(=O)N2[C@@H](CO)[C@H](c3ccc(-c4ccccc4)cc3)[C@@H]2C1	n
CC(C)NC(=O)N1CCCCN2[C@H](CO)[C@@H](c3ccc(C#Cc4ccccc4)cc3)[C@H]2C1	-9.2
CCCNC(=O)N1[C@@H]2CNC[C@H]1C2c1ccc(-c2ccc(C)cc2)cc1 (stereo partly specified)	-3.2!
N#C[C@@H]1[C@H](c2ccc(-c3cccc(F)c3)cc2)[C@@H](CO)N1C(=O)CN1CCOCC1	n
Cc1cc(C(=O)Nc2ccc3c(c2)C(=O)N(C)[C@@H]2CC[C@@H](CC(=O)NCc4ccc(-c5ccccc5)cc4)O[C@H]2CO3)no1	n
